This is an account of results in ChEMBL document CHEMBL4513216, “Probing the Open Global Health Chemical Diversity Library for Multistage-Active Starting Points for Next-Generation Antimalarials” (ACS Infect Dis, 2020).

Screen size: about 69,000 compounds; about 8,600 (12%) showed an effect of 50% or more. The sample holds strong results, similar compounds and a random draw of the others, so the mix is not that of the screen.

For this assay, the system named is Plasmodium berghei. Kind of assay: Screen against P. berghei liver stage (PbLuc), transformed with Luciferase, at 10uM. It is filed as functional, HepG2. The following applies: tested at 10 uM.
Take `O=C(NCc1cccnc1)C1CC(=O)N(CC2CC2)C1` (stereo not given): the INHIBITION is given as 37%.

As for `COc1ccc(F)c(-c2cc(NCCO)nc(N)n2)c1`, the INHIBITION is given as -76.6%.

As to `CCCC(N)CNS(=O)(=O)Cc1cccc(C#N)c1` (stereo not given), the INHIBITION is reported as 39.3%.

Regarding `CC(C)Oc1ncccc1CNC(=O)N1CCOCC1`, the INHIBITION amounted to 65.6%. For `CCc1cnccc1C(=O)NC1CCN(Cc2ccccc2F)CC1` the value was 23.1%. As for `Cc1[nH]nc(CCC(=O)NCC2COc3ccccc3C2)c1C` (stereo not given), the INHIBITION is on record as 13.7%. Turning to `Cc1ccc(-c2nc(CN3CCn4c(nnc4C4CC4)C3)co2)c(C)c1`, the INHIBITION worked out at 54.4%. With `CCc1ccc(CN2CCN(CCOC)[C@@H]3CS(=O)(=O)C[C@@H]32)cc1`, the INHIBITION was 39.4%. `Cc1cn2c(n1)CCC(NC(=O)c1[nH]ncc1Br)C2` (stereo not given): the INHIBITION is given as 40%. On to `O=S(=O)(c1cccc(Cl)c1)N1C[C@@H]2CCN[C@@H]2C1`, for which the INHIBITION is recorded as -14.7%. Under `CCOCC1CN(CCOCc2ccccc2)Cc2c1cnn2C` (stereo not given) stands -14.3%; under `O=C(Cc1ccsc1)N1CCCC(CNS(=O)(=O)Cc2ccccc2)C1` (stereo not given), 34.6%; under `Cc1cccc(C(=O)N2CCN(CCOC(C)C)CC2)n1`, -49.3%. Turning to `CCN(Cc1ccoc1)C(=O)NC1CCN(C(=O)OC(C)(C)C)C1` (stereo not given), the INHIBITION turned out to be 1.93%. Take `CN1CCN([C@H]2CCN(C(=O)c3cc(Cl)cn3C)C[C@H]2CCCO)CC1`: the INHIBITION is listed as 64.3%.

With `Cc1cc(C[C@@H]2COC[C@H]2NCc2ccccc2C(F)(F)F)on1`, the INHIBITION was 50%.

Consider `Cc1cc(C)c(CNc2nc3ccccc3cc2CO)c(=O)[nH]1`, for which the INHIBITION was 55.8%.

Take `COc1ccc(C(C)Nc2nc3c(C)nn(C)c3c(=O)n2C)cc1` (stereo not given): the INHIBITION is recorded as -45.2%. Turning to `CC(c1cc(F)ccc1F)N(C)Cc1nc2c(cnn2C)c(=O)[nH]1` (stereo not given), the INHIBITION is reported as 16.34%. Regarding `Cc1nc(CN(C)C(=O)c2ccc(Cn3cnnn3)cc2)cs1`, the INHIBITION was found to be 16.5%.

With `Cc1cc(C)n(CC2CN(Cc3nc(-c4ccco4)no3)CCO2)n1` (stereo not given), the INHIBITION is 36.4%. Consider `CCN(Cc1ccccc1O)CC1(C)Cc2c(N)nc(N)nc2O1` (stereo not given), for which the INHIBITION amounted to 16.7%.

`CN(CC1CCCO1)c1nc(-c2cccnc2)nc2c1CCNCC2` (stereo not given): the INHIBITION was found to be 7.43%.

Consider `Cc1cc(OCCC(=O)Nc2cccc(F)c2)nnc1C`, for which the INHIBITION came to -9.93%. For `CCOC(=O)c1cnn(-c2cc(Oc3ccccc3C)ncn2)c1N` the value was -35.9%; for `O=C(NCCC1COc2ccccc2O1)c1ccc(-c2cc[nH]n2)nc1` (stereo not given), -21.6%. Take `CCc1cnc(N)nc1NCCN1CCCCC1`: the INHIBITION is 5.14%. For `CC(NC(=O)CNc1cc2c(cc1Cl)OCCO2)c1ccco1` (stereo not given) the value was -10.3%.

Consider `CC(C)C1SCC(=O)Nc2c1cnn2-c1ccc(F)cc1` (stereo not given), for which the INHIBITION is on record as 8.99%.

On to `Cc1nn(C)c(N(C)C)c1CNCc1nnc2n1CCCCC2`, for which the INHIBITION is recorded as -7.94%. For `NC(=O)C1CN(C(=O)c2ccc(F)cc2)CCN1CCc1ccccc1` (stereo not given) the value was 22%; for `COCCN(Cc1ccccc1)C(=O)c1csc(-c2nnc[nH]2)n1`, 24.7%. With `O=c1[nH][nH]cc1-c1ccnc(NCCc2cccc(O)c2)n1`, the INHIBITION stood at 63.4%. As for `CCOCCCNC(=O)CCSCc1csc(C)n1`, the INHIBITION is given as 63.8%. For `c1ncn(Cc2cn3c(n2)CN(CC2CCCC2)CC3)n1` the value was -16.9%; for `CCNC(=O)c1ccc(NC2CCOC3(CCCC3)C2)nn1` (stereo not given), 24.6%; for `CC(C)NC(=O)C1CN(C(=O)c2ccccc2)CC12CCOCC2` (stereo not given), 29.9%. Take `Cc1cc(NC(=O)CN2CCc3cnc(C(C)C)nc3C2)on1`: the INHIBITION was determined as -0.113%. `CNC(=O)C1CCN(c2nccc(CCC(F)(F)F)n2)C1` (stereo not given): the INHIBITION was 50.1%. As to `COc1ccc(C[C@H]2CN(c3nnc(C)s3)CC[C@@H]2OC)cc1`, the INHIBITION is listed as -3.83%. Under `COc1cccc(-c2n[nH]cc2-c2nc(CC3CCN(C)CC3)no2)c1` stands 59.7%.

With `COc1cccc(-n2cc(-c3ccnc(N[C@H](CO)C(C)C)n3)cn2)c1`, the INHIBITION is on record as 5.8%. Under `COc1ccc(-c2cc(C3CCNCC3)ccn2)cc1` stands 23.9%; under `CC(=O)Nc1nc2c(s1)C1(CCCC1)Nc1ccccc1S2`, 41.2%. As to `Cc1noc(C(C)C)c1C(=O)NCC(c1ccccc1)N(C)C` (stereo not given), the INHIBITION was determined as -7.35%. For `Cc1cccc(CN2C[C@@H]3[C@@H](C(=O)NCC(C)C)CCS(=O)(=O)[C@@H]3C2)c1`, the INHIBITION is listed as -41.9%. For `CN1CCC(Oc2ccc(-n3ccnc3-c3nccn3C)cc2)CC1` the value was 13%. `CC(=O)N1CCCN(C(=O)c2cnc(OC(C)C)c(Cl)c2)CC1`: the INHIBITION was 51.1%. For `Fc1ccc(CN2CCCCC2Cn2cncn2)c2ncccc12` (stereo not given), the INHIBITION worked out at 21.6%. As for `CN(C(=O)CN1CCCC1Cc1ccccc1)c1ccccc1` (stereo not given), the INHIBITION is 68%. For `COCc1ccccc1CNC(=O)CNc1cccc(Cl)c1OC` the value was -28.2%; for `COc1ncnc(N)c1CNCCc1ccc(-n2cccn2)cc1`, 16.8%. Take `Cc1ccc(N2CCC(c3cc(Cc4ccccc4)n[nH]3)CC2)nn1`: the INHIBITION turned out to be 20.9%. Under `O=C(c1ccoc1)N1CCCn2cnc(COCC3CC3)c2C1` stands 39.2%. As to `O=C(Nc1ccc2c(ccn2CCN2CCOCC2)c1)c1ccncc1`, the INHIBITION turned out to be -35.8%. Under `CNc1nc(C2CCCN(C(=O)CNC(C)=O)C2)nc2c1CN(C)CC2` (stereo not given) stands 42.4%; under `COCC1CN(S(=O)(=O)N(C)C)Cc2ncn(CC3CC3)c21` (stereo not given), 5.56%. For `COc1cccc(-c2cnc3n2CCC32CCN(S(C)(=O)=O)CC2)c1`, the INHIBITION was 39.3%. For `NC(=O)CCSCc1ccc(Br)c(F)c1` the value was 52.8%.

As to `Cc1cc(NC(C)Cn2cccn2)n2nccc2n1` (stereo not given), the INHIBITION is 33%. As for `Cc1cc(C(=O)NC(C)Cc2ccccc2Cl)n(C)n1` (stereo not given), the INHIBITION is recorded as -39.3%. For `CCN1CC(CN(C)c2cc(C)nc(N)n2)Oc2ccccc21` (stereo not given) the value was 82.4%; for `Cc1ccc(C(=O)N2C[C@@H](NS(C)(=O)=O)[C@H](C(C)C)C2)cc1O`, 18%. Under `Cc1nc(N2CCN(C(=O)NCc3cscn3)CC2)sc1C` stands 43.9%; under `Cc1ccccc1SC1CCN(C(=O)C2CNC(=O)N2)CC1` (stereo not given), 12.8%. Under `COc1ccc(CCC(=O)N2CCNCC2C(=O)N2CCOCC2)cc1` (stereo not given) stands 30.3%; under `Cn1cc(N2CCC3(CCCN(Cc4ccc(F)cc4)C3)C2=O)cn1` (stereo not given), 67.2%. As for `Cc1ncccc1CNc1ccc(OCCO)nc1`, the INHIBITION was found to be -89.9%. For `Cn1ccnc1-c1cn(Cc2cn3c(n2)SCC3)nn1` the value was 5.75%; for `COCC(=O)N1CCCC1c1cc(Nc2nnc(C)s2)nc(C)n1` (stereo not given), 18.2%; for `CN(Cc1ccco1)C(=O)NC(Cn1ccnc1)C(C)(C)C` (stereo not given), -27.8%. For `c1cc(CNCc2ccnc(N3CCCC3)c2)c2c(c1)OCCCO2` the value was 98.3%; for `CC(C)(C)c1nc(CN2CCCC2Cn2cccn2)no1` (stereo not given), 60.5%; for `CCC(C)C(=O)NCCCn1nc(C)cc1C` (stereo not given), -2.48%. For `CSc1ccc(C)c(C(=O)N2CCCC(n3cncn3)C2)c1` (stereo not given) the value was -10.1%. Take `Cc1ccc(NCc2cc(C#N)ccc2F)cc1-n1nnnc1C`: the INHIBITION is reported as -3.83%. Under `CC(=O)N1CCCC1C(=O)NCCOc1ccc(C(C)C)cc1` (stereo not given) stands 29.4%; under `CNC(=O)c1ncn2c1CN(CCC(C)C)S(=O)(=O)c1ccccc1-2`, 64.9%.

With `Cn1ccnc1-c1cn(CCc2nnc(N)s2)nn1`, the INHIBITION was 40.2%. Under `Cc1ccc(NCc2cn3c(n2)CN(Cc2ccc(C)o2)CC3)nn1` stands 29.8%.

`CC(=O)Nc1ncc(-c2ccc(C)cc2)[nH]1`: the INHIBITION was 45.5%.

On to `CC(C)=CCN1C[C@@H](C(=O)O)C[C@H](C(=O)Nc2ccc(C)nc2)C1`, for which the INHIBITION turned out to be 28.5%. Under `CCn1ncc(CN2CCC(c3ncc(Cl)cc3S(C)(=O)=O)CC2)c1C` stands 20.57%; under `Cc1nc(Nc2ncccn2)cc(C2CCCN2CC(C)C)n1` (stereo not given), 56.3%; under `Cc1cc(C)c(CNC(=O)N2CCN(c3cnccn3)CC2)c(=O)[nH]1`, 51.2%. Under `Cc1nn(C)c(Oc2cccc(F)c2)c1NC(=O)C1CCOCC1` stands 62.9%; under `O=C(O)c1ccc(N2CCC(Cc3ccccc3)CC2)nn1`, -23.2%. For `COCc1ccccc1C(=O)NS(=O)(=O)c1ccc2c(c1)CCC(=O)N2` the value was 25.5%. On to `Cc1nc2sccn2c1CNc1cc(C(=O)O)ccc1F`, for which the INHIBITION is listed as -15.7%. For the molecule `CN1CCCC(c2nccnc2-c2cccc(C(F)(F)F)c2)C1` (stereo not given), the INHIBITION amounted to 19.64%. Regarding `CN(C)Cc1cnc(C2CCN(C(=O)c3cc(F)cc(F)c3)C2)[nH]1` (stereo not given), the INHIBITION was 2.05%. For `CCNC(=O)[C@@H]1C[C@@H](NC(=O)CSC)CN1Cc1ccncc1`, the INHIBITION is reported as 29.6%. Take `CCc1nc(C2CCCN(C(=O)NC3CC3)C2)no1` (stereo not given): the INHIBITION is given as -81.1%. On to `Cn1cccc1C(=O)N1CCc2ccc(=O)n(C)c2CC1`, for which the INHIBITION is 21.4%. For `COC1CN(C(=O)CC(C)C)CCC(=O)N(C)c2ccccc21` (stereo not given) the value was 1.8%; for `Cn1cccc1C(=O)N1CC[C@@H]2[C@@H]1CC(=O)N2CCN1CCOCC1`, 1.9%. For `CCc1noc(CN(CC)C(=O)C2CC(=O)N(Cc3ccncc3)C2)n1` (stereo not given) the value was 53.2%; for `CCn1cnnc1CNS(=O)(=O)N1CCCC1c1ccc(C)o1` (stereo not given), 2.79%; for `CSc1ccc(CNC2(c3ccc(F)cc3)CCOCC2)cc1`, 13.5%. In the case of `CCNC(=O)N1CCC(c2ccccc2)C1` (stereo not given), the INHIBITION is on record as -31%. Under `COc1ccc(OC)c(C(=O)N(C)Cc2nnc3ccccn23)c1` stands -35.7%; under `c1cc(CNCc2ccnc(N3CCCC3)c2)c2c(c1)OCCO2`, 44.4%. For `NC(=O)C1CCN(C(=O)NCCOc2ccc3c(c2)OCO3)C1` (stereo not given), the INHIBITION came out at -69.3%. Take `N#Cc1cn(C2CC2)c(=O)n(CC(O)c2ccc(F)cc2)c1=O` (stereo not given): the INHIBITION was 35.85%.

Take `CCc1nccn1C1CCCN(C(=O)c2cnn(C)c2C2CC2)C1` (stereo not given): the INHIBITION was 44.8%.
